This passage reports growth results from PubChem BioAssay (NCI).

Values joined by “and” are separate entries in the source; they are usually repeats but may differ in a detail not shown here. Identical values can stand only once. The panel holds about 83,000 compounds, 20% with a hit somewhere; the sample as a whole holds those more often.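 Values shown are percent growth following 48 h exposure of cells in 96-well plates to a single concentration of compound; below 10 was considered active.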 Active and inactive are the calls of the source.

In this assay the test system is MCF7 breast. Put plainly: NCI-60 one-dose screen, 48 h (100 = growth as untreated, 0 = no growth, -100 = all killed). The note with it: 10 µM unless noted.
For the molecule `COc1cc([C@H]2OC[C@@H]3C(c4cc(OC)c5c(c4)OCO5)OC[C@H]23)cc(OC)c1OC` (some centres not stated), the growth was 67.2% [100 µM] (inactive) and 7.31% [100 µM] (active). Next, `CCCCCCCCOC(=O)C12Oc3ccc(-c4ccc5c(c4O)C(O)=C4C(=O)CC(C)C(O)C4(C(=O)OCCCCCCCC)O5)c(O)c3C(O)=C1C(=O)CC(C)C2O` (configuration not stated): -22.3% [100 µM] (active) and -100% [100 µM] (active); `COC(=O)C1=CO[C@@H](OC2OC(CO)C(O)C(O)C2O)[C@H]2[C@@H](C)[C@@H](O)[C@@H](O)[C@@H]12` (some centres not stated): 95.3% [100 µM] (inactive) and 91.8% [100 µM] (inactive); `COc1cc2c3cc1Oc1c(OC)c(OC)cc4c1C(Cc1ccc(O)c(c1)-c1cc(ccc1OC)CC3N(C)CC2)N(C)CC4` (configuration not stated): 10.3% [100 µM] (inactive) and -92.9% [100 µM] (active). Consider `CC1CC2(OC2C)C(=O)OC2CCN(C)C/C=C(/COC(=O)C1(C)O)C2=O` (configuration not stated), for which the growth was 91.6% [100 µM] (inactive) and 82.5% [100 µM] (inactive). For the molecule `COc1c(OC)c(OC)c2c(c1OC)c(=O)c1ccccc1n2C`, the growth is 65.5% [100 µM] (inactive) and -50% [100 µM] (active).

On to `N#CC1(C#N)N[C@@H](c2ccsc2)[C@H]2C(=O)N(c3ccccc3)C(=O)[C@H]21`, for which the growth was 22.5% [100 µM] (inactive) and 12.4% [100 µM] (inactive). With `C=CCn1c2c(c3ccccc3c1=O)C(=O)c1ccccc1-2`, the growth was 68.3% [100 µM] (inactive) and 23.2% [100 µM] (inactive). Next, `Cc1ccc(C)c(NC(=O)/C(=N\N)C(c2cnc3ccc([N+](=O)[O-])cc3n2)[N+](=O)[O-])c1` (configuration not stated): 50.4% [100 µM] (inactive) and 9.64% [100 µM] (active); `CCC1OC2(C)CC(C#N)(C#N)C1(C#N)C(=N)O2` (configuration not stated): 39.8% [100 µM] (inactive); `Clc1ccc(C2NN=C3c4ccccc4OCC32)cc1` (configuration not stated): -15.5% [100 µM] (active) and -82.5% [100 µM] (active). Next, `COc1cc2c(cc1-c1coc3cc(O)ccc3c1=O)OCO2`: 67.5% [100 µM] (inactive) and 58.5% [100 µM] (inactive). With `C[N+](C)(CCNC(=O)c1cccc2cc3ccccc3nc12)Cc1ccc([N+](=O)[O-])s1`, the growth is 37.1% [25 µM] (inactive) and 55.9% [25 µM] (inactive). For `CNc1nc2c(C)ccc3[nH]c(N(C)C)nc3c-2n1`, the growth is 8.99% [100 µM] (active) and 1.25% [100 µM] (active). In the case of `C=C1C(=O)OC2CC(C)C3(O)CCC(=O)C3(C)CC12` (configuration not stated) it was 13.7% [100 µM] (inactive) and 3.19% [100 µM] (active); in that of `COC(=O)C(C(=O)C(=O)NC1Nc2ccc(C)cc2S1)c1nc2ccc(Cl)cc2[nH]c1=O` (configuration not stated), 79.7% [100 µM] (inactive) and 65.5% [100 µM] (inactive); in that of `COC(=O)/C(=N\NC(=S)NN)C(C(=O)OC)C(=O)C(=O)Nc1cccc(C(F)(F)F)c1` (configuration not stated), 63.8% [100 µM] (inactive) and 8.67% [100 µM] (active). In the case of `O=C1NC(N/N=C\c2ccccc2)=N/C1=C/c1ccc(Cl)cc1` it was -66.3% [100 µM] (active) and 14% [100 µM] (inactive). For the molecule `COC(=O)C1CCC(=O)N1CN(C(C)=O)c1cccc(O)c1` (configuration not stated), the growth is 90.1% [100 µM] (inactive) and 83.5% [100 µM] (inactive).

In the case of `O=C(CCc1ccc(O)c(O)c1)c1ccc(O)c(O)c1O`, the growth was -69.8% [100 µM] (active) and -72.6% [100 µM] (active). Next, `CC(=O)c1ccc(NC(=O)/C(CC(=O)/C=C/c2ccccc2)=N/NC(N)=S)cc1`: 52.9% [100 µM] (inactive) and 4.14% [100 µM] (active); `COc1ccc2c(=O)c(-c3cc4c(cc3OC)OCO4)coc2c1`: 74% [100 µM] (inactive) and 47.3% [100 µM] (inactive); `CC1=CC(=O)c2ccc(C)cc2C1=O`: -70.7% [100 µM] (active) and -100% [100 µM] (active). In the case of `CC1OC(Oc2c(-c3cc(O)c(O)c(O)c3)oc3cc(O)cc(O)c3c2=O)C(O)C(O)C1O` (configuration not stated) it was 77.9% [100 µM] (inactive) and -43.3% [100 µM] (active); in that of `COc1ccc(-c2nc3ccccc3c(=S)n2OC(C)=O)cc1`, 8.58% [25 µM] (active) and -23% [25 µM] (active); in that of `CCCCC1C(=O)N(c2ccc(S(=O)(=O)Nc3ccccn3)cc2)N(c2ccc(O)c(C(=O)O)c2)C1=O` (configuration not stated), 121% [100 µM] (inactive) and 87.3% [100 µM] (inactive). In the case of `O=C(O)CCCC(=O)Nn1c(Cc2ccc(Cl)cc2)n[nH]c1=O` it was 78.3% [100 µM] (inactive) and 78.8% [100 µM] (inactive); in that of `COc1ccc2nc(N/N=C/c3ccc(C)s3)cc(C)c2c1`, -92.2% [100 µM] (active) and -100% [100 µM] (active). For `CCCCCC(O)(CCCCC)CCCCCCCCC1=C(O)c2ccccc2C(=O)C1=O`, the growth was -37.7% [100 µM] (active) and -36.7% [100 µM] (active).

In the case of `CCCCCCCCCCCCC/C=C/[C@H]1[C@@H](C(=O)OC)N1S(=O)c1ccc(C)cc1` (some centres not stated), the growth was 53.6% [100 µM] (inactive) and 36.2% [100 µM] (inactive). Next, `NC(=O)CC1OC(=O)Cc2cc3c(c(O)c21)C(=O)c1c(O)cccc1C3=O` (configuration not stated): 30.4% [100 µM] (inactive). Next, `COC(=O)c1cnn2c1n[n+]([O-])c1ccccc12`: 68.2% [100 µM] (inactive) and 11.8% [100 µM] (inactive); `CC1CC(=O)N(N(C)C)C(C#N)(C#N)C1(C#N)C#N` (configuration not stated): -67.7% [100 µM] (active) and -85.9% [100 µM] (active).

As for `CC(=O)C1=C(C)N2C(=NC3=C(CCc4ccccc43)C2c2ccc(Cl)cc2)S1` (configuration not stated), the growth was 24.9% [100 µM] (inactive) and 9.75% [100 µM] (active). Next, `C[C@@H]1C[C@@H]2OC(=O)[C@]3(C)[C@H]2[C@@H](OC3(C)O)[C@]2(C)C(=O)C=C[C@@H]12` (some centres not stated): -67.1% [100 µM] (active) and -81.7% [100 µM] (active); `COc1ccc2c(c1)N(C(C)=O)CN1C(=O)CCC21` (configuration not stated): 86.1% [100 µM] (inactive) and 85.1% [100 µM] (inactive); `Cc1ccc(OC2CC(n3cnc4ncnc(Cl)c43)OC2Oc2ccc(C)cc2)cc1` (configuration not stated): 8.44% [100 µM] (active) and -95.4% [100 µM] (active).
